Source: PubChem BioAssay AID540359 (Broad Institute, 2011)
Measured potencies and affinities stand elsewhere. Active and inactive are the calls of the source. The rule behind the calls is not given here.

Biological target: UDP-galactopyranose mutase (Mycobacterium tuberculosis (strain ATCC 25618 / H37Rv)) (UniProt P9WIQ1)
Assay: UDP galactopyranose mutase inhibitors, Mycobacterium tuberculosis, cherry pick dose confirmation (AID 540359)
Conditions: purified UGM enzyme, plate reader activity; series mostly up to 50 µM

Chain of UDP-galactopyranose mutase (Mycobacterium tuberculosis (strain ATCC 25618 / H37Rv)) (P9WIQ1 whole entry, looked up): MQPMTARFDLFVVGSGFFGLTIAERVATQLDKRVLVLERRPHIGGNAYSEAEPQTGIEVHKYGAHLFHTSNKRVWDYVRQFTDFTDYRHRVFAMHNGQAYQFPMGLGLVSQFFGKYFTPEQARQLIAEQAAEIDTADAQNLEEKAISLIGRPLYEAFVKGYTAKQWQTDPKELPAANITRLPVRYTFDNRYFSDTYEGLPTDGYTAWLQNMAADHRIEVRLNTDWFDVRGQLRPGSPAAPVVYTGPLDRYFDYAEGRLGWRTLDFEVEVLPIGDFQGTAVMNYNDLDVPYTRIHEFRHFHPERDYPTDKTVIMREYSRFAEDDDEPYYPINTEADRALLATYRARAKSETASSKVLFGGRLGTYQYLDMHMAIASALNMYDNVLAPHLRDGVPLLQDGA

| Structure (SMILES) | outcome |
| --- | --- |
| CCN(CC)C(=O)C1c2ccccc2Oc2ccccc21 | inactive |
| COc1cc(N2CCCC2)c(OC)cc1/C=C(/C#N)c1ccc(Br)cc1 | inactive |
| CC(=O)NC(Cc1ccccc1)C(=O)OCC(=O)c1ccccc1 (configuration not stated) | inactive |
| CCOc1ccc(C(C(=O)NC2CCCC2)N(C(=O)CNC(=O)c2ccco2)c2cccnc2)cc1 (configuration not stated) | inactive |
| CCN(C(=O)COC(=O)c1cc(Cl)ccc1OC)c1c(N)n(Cc2ccccc2)c(=O)[nH]c1=O | inactive |
| CCOC(=O)C1CCCN(C(=O)C2c3ccccc3Oc3ccccc32)C1 (configuration not stated) | inactive |
| O=C(COC(=O)COc1cccc(Br)c1)NCc1ccc2c(c1)OCO2 | inactive |
| COc1ccc(CCn2c(=N)c(S(=O)(=O)c3ccc(C)cc3)cc3c(=O)n4ccccc4nc32)cc1 | inactive |
| Cc1nn(-c2ccccc2)c(Cl)c1C(=O)NCC1CCCO1 (configuration not stated) | inactive |
| Cc1n[nH]c(=O)c2c(NC(=O)CSc3nnc(-c4ccco4)n3C)oc(C)c12 | inactive |
| CCOC(=O)c1cnc2ccc(Cl)cc2c1NCCN(C)C | inactive |
| COc1ccc(-c2cc(=O)[nH]c3ccccc23)cc1 | inactive |
